Screens as filed in PubChem BioAssay.
A selection: hits, their analogues and other compounds. The true share with any hit is near 3.5%.
Pf apPOL inh – Pf-apPOL DNA polymerase inhibition | inhibition, % at 10 µM | Recombinant Pf-apPOL, molecular beacon fluorescence, 1.5 h | 210,000 compounds, 0.25% hits
mHTT CaM bind – disrupts binding of mutant huntingtin to calmodulin | P42858 | AlphaScreen His-mHTT/GST-CaM binding, luminescence | inhibition, % at 15 µM | 190,000 compounds, 3.6% hits
Each line names hits and unclear results; the compound was inactive in the other large screens. Rule as the data show it: active = inhibition above about 50%; inactive = the rest.

Cc1ccc(C(=O)NCc2ccc(Cl)cc2)c(Cl)c1	none
CCn1cc(S(=O)(=O)NCc2c(Br)cnn2CC)c(C)n1	none (no result: Pf apPOL inh)
O=c1oc2c(-c3cccc(C(F)(F)F)c3)cc(O)cc2s1	none
CCN1CCN(c2ncc3c(n2)CCN(Cc2cccc(Cl)c2)C3)CC1	mHTT CaM bind 78
CCCC(=O)Nc1ccccc1NC(=O)Cc1ccccc1[N+](=O)[O-]	none
O=C(O)c1ccc(-c2nc3ccc(-c4ccc5nc(-c6ccc(C(=O)O)cc6)[nH]c5c4)cc3[nH]2)cc1	Pf apPOL inh 86 (no result: mHTT CaM bind)
OC(COCc1ccccc1)Cn1cnc2ccccc21 (configuration not stated)	none
COc1ccccc1C1CC(c2ccccc2O)=NC2(CCN(C(C)C)CC2)N1 (configuration not stated)	mHTT CaM bind 65.7
COCCn1cc2c3c(cccc31)CN(C(=O)c1ccc(C)cc1)CC2	mHTT CaM bind 68
FC(F)(F)c1ccc(CSc2c[nH]c3ccccc23)cc1	mHTT CaM bind 87.0
Cc1ccc(C(=O)N/C(=C/c2ccco2)C(=O)NCCc2ccccn2)cc1C	none
Cc1ccc(C)c(N2CCN(C(=O)C3c4ccccc4CCN3C(=O)C3CC3)CC2)c1 (configuration not stated)	mHTT CaM bind 57
O=[N+]([O-])c1cc(Br)c2nsnc2c1N1CCCCCC1	mHTT CaM bind 51 (no result: Pf apPOL inh)
COC(=O)CNC(=O)N1CC2CCCN2c2ccccc21 (configuration not stated)	none
COc1ccc(C(CCN2CCCC(C)C2)c2c(OC)cc(OC)c3c2OC(=O)CC3c2cc(OC)c(OC)c(OC)c2)cc1 (configuration not stated)	mHTT CaM bind 53.6
C=CCn1c(SCC(=O)c2ccc(F)cc2)nnc1-c1cccs1	none
CC(C)c1ccc(C2C3=C(CCCC3=O)NC3=C2C(=O)c2ccccc23)cc1 (configuration not stated)	mHTT CaM bind 75
NC(=O)c1cc(Br)cc2c3c([nH]c12)CCCC3	mHTT CaM bind 62
O=C1C(Nc2ccccc2)=C(NS(=O)(=O)c2ccccc2)C(=O)c2ccccc21	none
O=[N+]([O-])c1ccc2nc(-c3ccccc3)[nH]c2c1	none
Cc1ccc(N2CCN(C(=O)CCC3CCCN(C(=O)Nc4ccccc4)C3)CC2)cc1 (configuration not stated)	none
O=C(Nc1ccccc1Cl)c1cnc(-c2ccc(F)cc2)nc1-c1ccncc1	none
CCN1CCCC(C(=O)NCc2cccc(OC)c2OC)(c2ccccc2)CC1 (configuration not stated)	none
O=[N+]([O-])/C(=C\Sc1ccccn1)c1ccccc1	none
CCCCS(=O)(=O)N1CCC2(CC1)C(=O)N(C)C(=O)N2C	none
COc1cccc(Nc2nc(-c3ccc(F)cc3)cs2)c1	mHTT CaM bind 59
COc1ccc(-c2c([C@H]3[C@@H]4C=CCC[C@@]4(C)C(=O)N3Cc3ccccc3)ccc3ccccc23)cc1	mHTT CaM bind 58
CC(=O)c1ccc(O)c2c1C1C=CCC1C(c1ccc(Cl)cc1)N2 (configuration not stated)	mHTT CaM bind 64
CCc1nc(-c2ccccc2O)n(-c2ccccc2)n1	none
O=C(CN1CCC(c2nc(-c3cccs3)no2)CC1)Nc1ccccc1Cl	none
CCCC1CCC2(CC1)CC[C@H]2OC(=O)Nc1ccc(C)cc1 (some centres not stated)	none
CC(C)(C)n1nc2c(c1NC(=O)c1cc([N+](=O)[O-])ccc1Cl)CSC2	none
COc1ccc(-c2cc(C(=O)N3CCC(Cc4ccccc4)CC3)no2)cc1	none
CCCCC(=O)Nc1c2c(nn1-c1ccc(C)cc1C)CSC2	none
COC(CNC(=O)c1cnn2c(C)c(Cc3cccc(Cl)c3)c(C)nc12)OC	mHTT CaM bind 61
COc1ccc(C(=O)Nc2nc(CC(=O)NCc3cccs3)cs2)cc1	none
CCN(CC)C(=O)Cn1cc(/C=C2\C(=O)NC(=O)N(c3cccc(C)c3C)C2=O)c2ccccc21	mHTT CaM bind 56
COc1ccc(NC(=O)c2cc3c(CO)cnc(C)c3oc2=O)cc1OC	none
Cc1oc(C2CCN(C(=O)c3cc(F)ccc3F)CC2)nc1C(=O)N1CCCCC1	none
Cc1ccc(N2CCC(C(=O)NC(C)(C)C)C2=O)cc1Cl (configuration not stated)	none
O=C1NC(=Nc2ccccc2Cl)S/C1=C/c1ccc([N+](=O)[O-])cc1	none
COc1cccc(CC(=O)N2CCCC3(C2)Nc2ccccc2NC3=NC(C)(C)C)c1 (configuration not stated)	mHTT CaM bind 78
O=C(Nc1c2c(nn1-c1ccc(Cl)cc1)CSC2)c1cccs1	mHTT CaM bind 50
CCc1ccccc1NC(=O)CN(c1ccccc1OC)S(=O)(=O)c1ccc(OC)cc1	none
CCN1c2cc(C)ccc2-n2cccc2C12CCN(C(=O)Nc1cc(F)ccc1F)CC2	mHTT CaM bind 51.3
O=[N+]([O-])c1ccc(CNc2ccc(F)c(F)c2)cc1	none
COc1cc(C(C2=C(O)CC(C)(C)CC2=O)C2C(=O)CC(C)(C)CC2=O)c([N+](=O)[O-])cc1OC (configuration not stated)	none
COc1ccccc1N1CCN(C(=O)c2sc3cccc(F)c3c2OC)CC1	mHTT CaM bind 78
Cc1ccccc1Cn1cc(SCC(=O)N2CCOCC2)c2ccccc21	none
CCOc1cccc2nnc(NC(=O)c3cccc(F)c3)n12	none
COc1ccc(CCNC(=O)CC23CC4CC(C2)CC(c2ccccc2)(C4)C3)cc1OC	none
CCn1cc2c3c(cccc31)CN(C(=O)Cc1cccc(F)c1)CC2	mHTT CaM bind 66
Fc1ccc(-c2cc3n(n2)CCCN(Cc2cccc(F)c2)C3)cc1	mHTT CaM bind 92.0
Cc1ccc(C2=NC3(CCN(Cc4ccc(F)cc4)CC3)NC2=O)cc1	none
CCC1CN2C=NC(N3CCN(C(=O)Cc4ccccc4F)CC3)=CC2=N1 (configuration not stated)	none
O=C(Nc1ccc2c(c1)N(C(=O)c1ccco1)CCC2)Oc1ccccc1	none
O=C(CCNc1cccc(F)c1)c1cccc([N+](=O)[O-])c1	none
O=c1[nH]c2ccc(Br)cc2c(-c2ccccc2)c1C1=NOC(c2ccccc2)C1 (configuration not stated)	none
Cc1cccnc1NC(=O)c1c(O)c2cccc3c2n(c1=O)CC3	mHTT CaM bind 80.0
CN(CC#N)C(=O)Cn1c(=O)c2cccn2c2ccccc21	none
CC(C)N1CCC(CC(=O)N2CCCC3(C2)Nc2ccccc2NC3=NC(C)(C)C)CC1 (configuration not stated)	none
COc1ccc(OC)c(CNC(=O)c2nc(C)n(C3CCN(C(C)=O)CC3)c2C)c1	none
CCN1CCN(c2ncc3c(n2)CCN(Cc2cccc(F)c2F)C3)CC1	none
O=C(Nc1ccc(N2CCCC2)cc1)c1ccccc1F	mHTT CaM bind 88
O=C(CSCCOc1ccccc1)NCc1ccco1	none (no result: mHTT CaM bind)
